# Source: PubChem BioAssay (NCATS)
# Where “and” joins values, the source holds several entries; their conditions need not be identical. Equal entries are not always repeated. Records with an inconclusive call do not appear. Entries that show only a call come without a potency. Calls of active or inactive are those of the source. Unless noted, calls come from the whole dose curve; as a rule, active = well fitted curve in the direction sought with a large enough effect; inconclusive = small, poorly fitted or top-dose-only effect, or another doubt; inactive = no such curve, though single readings can be large; an effect the other way counts as inactive or inconclusive.
# What was measured:
# [1] = A High-Content qHTS Against Drug Library for the Identification of Small Molecules that Inhibit DYT1 Early Onset Primary Dystonia-Associated Cell Pathology (AID 1645839; calls by dose curve; note: series mostly up to about 46 µM)
# In short: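 Cells were seeded and left for 24 h, then dosed with compound alongside tetracycline induction of mutant EGFP-TorsinA. They were incubated for 48 h, fixed in 4% paraformaldehyde, permeabilized and imaged for mislocalization (%pathology) and cell count.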
# [2] = molecular target: Cytochrome P450 2D6 (Homo sapiens) (UniProt P10635); test: Cytochrome P450 family 2 subfamily D member 6 (CYP2D6) small molecule antagonists: luciferase biochemical (cell-free) qHTS assay (AID 1645840; active = well fitted curve in the direction sought with a large enough effect in the repeat runs; an effect the other way counts as inactive or inconclusive; note: nearly all actives have a fitted effect of over 55% in size; note: potency is the fitted concentration of half-maximal effect)
# Cytochrome P450 2D6 (Homo sapiens), sequence (P10635 whole entry, looked up): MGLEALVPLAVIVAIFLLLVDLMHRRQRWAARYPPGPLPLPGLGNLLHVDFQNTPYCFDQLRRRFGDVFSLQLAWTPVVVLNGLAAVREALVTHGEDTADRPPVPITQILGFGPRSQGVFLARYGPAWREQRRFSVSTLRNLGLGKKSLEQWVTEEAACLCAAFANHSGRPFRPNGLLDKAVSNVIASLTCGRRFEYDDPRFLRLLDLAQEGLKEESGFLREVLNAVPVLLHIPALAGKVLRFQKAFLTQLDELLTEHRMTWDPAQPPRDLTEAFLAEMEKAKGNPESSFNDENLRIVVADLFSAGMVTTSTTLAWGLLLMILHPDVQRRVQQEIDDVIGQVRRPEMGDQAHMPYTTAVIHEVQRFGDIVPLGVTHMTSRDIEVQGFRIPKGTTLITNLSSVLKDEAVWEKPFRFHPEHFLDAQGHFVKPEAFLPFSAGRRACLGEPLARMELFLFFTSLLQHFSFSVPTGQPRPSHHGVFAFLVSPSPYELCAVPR
# In short: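 P450-Glo CYP2D6 system: proluciferin substrate converted by enzyme to luciferin, read by luminescence proportional to activity. Enzyme-substrate mix with compound 10 min at room temperature, then NADPH regeneration 1 h before detection reagent.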
# [3] = molecular target: Cytochrome P450 2C9 (Homo sapiens) (UniProt P11712); test: Cytochrome P450 family 2 subfamily C member 9 (CYP2C9) small molecule antagonists: luciferase biochemical (cell-free) qHTS assay (AID 1645842; active = well fitted curve in the direction sought with a large enough effect in the repeat runs; an effect the other way counts as inactive or inconclusive; note: nearly all actives have a fitted effect of over 55% in size; note: potency is the fitted concentration of half-maximal effect)
# Cytochrome P450 2C9 (Homo sapiens), sequence (P11712 whole entry, looked up): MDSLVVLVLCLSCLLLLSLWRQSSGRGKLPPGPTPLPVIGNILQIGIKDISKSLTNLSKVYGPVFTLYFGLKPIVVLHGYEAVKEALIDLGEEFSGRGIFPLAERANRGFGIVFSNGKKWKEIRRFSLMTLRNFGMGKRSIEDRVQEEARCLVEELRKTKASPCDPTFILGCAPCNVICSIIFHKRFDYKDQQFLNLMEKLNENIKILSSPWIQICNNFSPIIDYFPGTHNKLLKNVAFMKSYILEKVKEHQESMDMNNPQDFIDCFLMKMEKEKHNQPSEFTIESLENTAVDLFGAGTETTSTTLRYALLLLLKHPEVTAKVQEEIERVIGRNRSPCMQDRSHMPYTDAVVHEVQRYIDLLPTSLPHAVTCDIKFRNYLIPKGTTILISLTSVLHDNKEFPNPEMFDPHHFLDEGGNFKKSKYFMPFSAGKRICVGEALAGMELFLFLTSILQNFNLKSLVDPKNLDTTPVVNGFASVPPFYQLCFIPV
# In short: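 P450-Glo CYP2C9 system: proluciferin substrate with enzyme in mix containing 0.4% BSA, 10 min at room temperature, then NADPH regeneration solution added and incubated 1 h at 37C. Detection reagent stopped reaction; luminescence read after 20 min as RLU.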
# [4] = molecular target: Rap guanine nucleotide exchange factor 3 (Homo sapiens) (UniProt O95398); test: Confirmatory qHTS for agonist of cAMP-regulated guanine nucleotide exchange factor 3 (EPAC1) (AID 1645881);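 note: EPAC1 catalysed release of BODIPY-GDP from Rap1B seen as fluorescence loss; nearly all actives have a fitted effect of over 75% in size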
# Rap guanine nucleotide exchange factor 3 (Homo sapiens), sequence (O95398 whole entry, looked up): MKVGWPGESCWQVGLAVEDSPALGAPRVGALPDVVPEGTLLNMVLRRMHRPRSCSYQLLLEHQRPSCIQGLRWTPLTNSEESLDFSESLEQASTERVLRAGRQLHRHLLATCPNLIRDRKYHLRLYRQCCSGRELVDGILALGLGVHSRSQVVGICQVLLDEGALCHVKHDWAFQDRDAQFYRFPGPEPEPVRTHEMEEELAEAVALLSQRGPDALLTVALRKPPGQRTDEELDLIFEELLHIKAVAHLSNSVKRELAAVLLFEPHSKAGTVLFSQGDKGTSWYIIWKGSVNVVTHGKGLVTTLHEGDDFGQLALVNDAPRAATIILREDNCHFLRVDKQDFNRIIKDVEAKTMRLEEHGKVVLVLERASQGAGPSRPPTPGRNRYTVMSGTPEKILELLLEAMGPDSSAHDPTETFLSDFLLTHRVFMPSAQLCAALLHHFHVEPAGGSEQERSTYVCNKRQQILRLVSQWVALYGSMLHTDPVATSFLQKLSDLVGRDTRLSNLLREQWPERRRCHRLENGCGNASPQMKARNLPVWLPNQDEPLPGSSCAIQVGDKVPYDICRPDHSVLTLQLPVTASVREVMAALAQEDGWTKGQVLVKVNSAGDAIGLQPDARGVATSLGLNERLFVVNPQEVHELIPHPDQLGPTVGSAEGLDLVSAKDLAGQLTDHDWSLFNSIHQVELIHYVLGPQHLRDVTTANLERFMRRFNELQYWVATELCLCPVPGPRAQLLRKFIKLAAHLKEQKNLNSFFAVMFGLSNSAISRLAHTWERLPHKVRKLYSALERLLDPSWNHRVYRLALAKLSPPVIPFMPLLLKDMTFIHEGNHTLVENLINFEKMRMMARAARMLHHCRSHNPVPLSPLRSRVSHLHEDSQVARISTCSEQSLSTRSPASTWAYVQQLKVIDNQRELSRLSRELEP
# [5] = molecular target: Rap guanine nucleotide exchange factor 4 (Homo sapiens) (UniProt Q8WZA2); test: Confirmatory qHTS for agonist of cAMP-regulated guanine nucleotide exchange factor 4 (EPAC2) (AID 1645884);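 note: nucleotide exchange releases bodipy-GDP from Rap1 and this lowers its fluorescence; nearly all actives have a fitted effect of over 65% in size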
# Rap guanine nucleotide exchange factor 4 (Homo sapiens), sequence (Q8WZA2 whole entry, looked up, the tested form may be a part): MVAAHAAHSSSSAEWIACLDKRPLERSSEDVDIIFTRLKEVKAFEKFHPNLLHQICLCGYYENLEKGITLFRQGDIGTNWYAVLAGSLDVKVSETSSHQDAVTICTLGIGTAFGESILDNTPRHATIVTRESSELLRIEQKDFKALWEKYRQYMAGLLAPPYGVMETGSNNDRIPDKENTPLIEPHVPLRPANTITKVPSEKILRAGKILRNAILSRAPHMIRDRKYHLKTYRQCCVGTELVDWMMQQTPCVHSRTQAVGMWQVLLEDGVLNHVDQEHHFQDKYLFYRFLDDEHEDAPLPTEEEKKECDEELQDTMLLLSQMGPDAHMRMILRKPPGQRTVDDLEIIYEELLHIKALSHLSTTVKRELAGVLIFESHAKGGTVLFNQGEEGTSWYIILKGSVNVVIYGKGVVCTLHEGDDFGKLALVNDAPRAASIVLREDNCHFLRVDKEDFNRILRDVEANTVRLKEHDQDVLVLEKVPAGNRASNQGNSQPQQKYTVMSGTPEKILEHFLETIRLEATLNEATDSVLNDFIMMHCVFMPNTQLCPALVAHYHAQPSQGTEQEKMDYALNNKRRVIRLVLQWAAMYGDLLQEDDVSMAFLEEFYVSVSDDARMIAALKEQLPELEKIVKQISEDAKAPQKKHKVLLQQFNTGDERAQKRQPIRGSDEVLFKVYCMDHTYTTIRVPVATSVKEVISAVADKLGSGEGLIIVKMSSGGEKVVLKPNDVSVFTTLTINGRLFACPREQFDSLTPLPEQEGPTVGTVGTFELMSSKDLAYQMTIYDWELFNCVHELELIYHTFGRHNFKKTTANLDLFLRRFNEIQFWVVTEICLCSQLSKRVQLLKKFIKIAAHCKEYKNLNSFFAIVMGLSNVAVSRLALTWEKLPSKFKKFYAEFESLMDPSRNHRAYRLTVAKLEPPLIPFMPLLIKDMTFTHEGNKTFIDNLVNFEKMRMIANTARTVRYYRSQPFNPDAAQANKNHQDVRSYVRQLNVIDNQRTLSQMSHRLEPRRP
# [6] = molecular target: Rap guanine nucleotide exchange factor 4 (Homo sapiens) (UniProt Q8WZA2); test: Confirmatory qHTS for antagonist of cAMP-regulated guanine nucleotide exchange factor 4 (EPAC2) (AID 1645885); note: potency is the fitted concentration of half-maximal effect; nearly all actives have a fitted effect of over 25% in size
# [7] = Primary qHTS for inhibitors of nuclear receptor binding SET domain protein 2 (NSD2) in an isogenic RCH-ACV NSD2 p.E1099K mutant (9B) (AID 1645876); note: nearly all actives have a fitted effect of over 70% in size; note: potency is the fitted concentration of half-maximal effect
# [8] = Primary qHTS for inhibitors of nuclear receptor binding SET domain protein 2 (NSD2) in an RCH-ACV wild type WT cells (2C) (AID 1645877); note: nearly all actives have a fitted effect of over 70% in size; note: potency is the fitted concentration of half-maximal effect
# [9] = NCATS anti-infectives library activity on HEK293 viability as a counter-qHTS vs the C. elegans viability qHTS (AID 1745854);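 note: HEK293 cells exposed to compounds for 24 hr before the viability read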
# In short: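 Compound titrations (final up to 41.7 uM) were incubated with HEK293 cells for 24 hr at 37C under 5% CO2. Viable cells were quantified with CellTiter-Glo after 10 min at ambient temperature.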
# [10] = NCATS anti-infectives library activity on the primary C. elegans qHTS viability assay (AID 1745855; calls by dose curve)
# In short: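 Titration-based screen in worms: eggs hatched overnight in M9, L1 larvae fed TOP10 capsules in S medium with compound, incubated 21 °C for 7 days; fluorescent objects gated by size and intensity at days 0, 3 and 7.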
smiles,measurement,setting,value
CC(Cc1cccc(C(F)(F)F)c1)NCCOC(=O)c1ccccc1 (stereo not drawn),Potency,[1],inactive
same,Potency,[2],6.9 nM (active)
same,Potency,[3],19500 nM (active)
same,outcome,[4],inactive
same,Potency,[5],inactive
same,Potency,[6],49400 nM (active)
CC(O)(P(=O)(O)O)P(=O)(O)O,Potency,[1],inactive
same,Potency,[2],inactive
same,Potency,[3],inactive
same,Potency,[7],inactive
same,Potency,[8],inactive
same,"activity change, negative = cytotoxicity",[9],0.883% [at 8.35 µM] (inactive)
Oc1cc(O)c2c(c1)O[C@H](c1ccc(O)c(O)c1)[C@H](O)C2,Potency,[1],inactive
same,Potency,[2],inactive
same,Potency,[3],inactive
same,Potency,[7],inactive
same,Potency,[8],inactive
COc1c(C)c2c(c(O)c1C/C=C(\C)CCC(=O)O)C(=O)OC2,Potency,[1],inactive
same,Potency,[2],inactive
same,Potency,[3],inactive
same,Potency,[7],66.8 nM (active) and 833 nM (active)
same,Potency,[8],53.1 nM (active) and 590 nM (active)
CCOc1ccc(NC(=O)CC(C)O)cc1 (stereo not drawn),Potency,[1],inactive
same,Potency,[2],inactive
same,Potency,[3],inactive
same,Potency,[7],inactive
same,Potency,[8],inactive
O=c1[nH]c(=O)n([C@H]2CCCO2)cc1F,Potency,[1],inactive
same,Potency,[2],inactive
same,Potency,[3],inactive
same,Potency,[7],inactive
same,Potency,[8],inactive
CC(=O)OCC(=O)[C@@]12N=C(C)O[C@@H]1C[C@H]1[C@@H]3CCC4=CC(=O)C=C[C@]4(C)[C@H]3[C@@H](O)C[C@@]12C,Potency,[1],inactive
same,Potency,[2],inactive
same,Potency,[3],inactive
same,Potency,[8],150 nM (active) and 417 nM (active)
C[C@]12CCC(=O)C=C1CC[C@H]1[C@@H]3CC[C@](O)(C(=O)CO)[C@@]3(C)C[C@H](O)[C@@]12F,Potency,[1],inactive
same,Potency,[2],inactive
same,Potency,[3],inactive
same,Potency,[8],10.6 nM (active)
CCCCCCC[N+](CC)(CC)CCCCc1ccc(Cl)cc1,Potency,[1],inactive
same,Potency,[2],97.7 nM (active)
same,Potency,[3],inactive
same,Potency,[7],1.88 µM (active)
same,Potency,[8],1880 nM (active)
CCCN1CCCC[C@H]1C(=O)Nc1c(C)cccc1C,Potency,[1],inactive
same,Potency,[2],4900 nM (active)
same,Potency,[3],inactive
same,Potency,[7],inactive
same,Potency,[8],inactive
O=c1ccc2ccccc2o1,Potency,[1],inactive
same,Potency,[2],inactive
same,Potency,[3],inactive
same,Potency,[7],inactive
same,Potency,[8],inactive
same,Potency,[9],inactive
same,Potency,[10],inactive
Cc1ccc(C(=O)C(C)CN2CCCCC2)cc1 (stereo not drawn),Potency,[1],inactive
same,Potency,[2],1740 nM (active)
same,Potency,[3],inactive
same,Potency,[7],inactive
same,Potency,[8],21100 nM (active)
OCc1ccccc1O,Potency,[1],inactive
same,Potency,[2],inactive
same,Potency,[3],inactive
same,Potency,[7],inactive
same,Potency,[8],inactive
CCCC(=O)O[C@]1(C(=O)CO)CC[C@H]2[C@@H]3CCC4=CC(=O)CC[C@]4(C)[C@H]3[C@@H](O)C[C@@]21C,Potency,[1],inactive
same,Potency,[2],inactive
same,Potency,[3],inactive
same,Potency,[8],29.9 nM (active)
O=C(O)CNC(=O)c1ccccc1,Potency,[1],inactive
same,Potency,[2],inactive
same,Potency,[3],inactive
same,Potency,[7],inactive
same,Potency,[8],inactive
NC(CO)(CO)CO,Potency,[1],inactive
same,Potency,[2],inactive
same,Potency,[3],inactive
same,Potency,[7],inactive
same,Potency,[8],inactive
CC[C@@H](CO)NCCN[C@@H](CC)CO,Potency,[1],inactive
same,Potency,[2],inactive
same,Potency,[3],inactive
same,Potency,[7],inactive
same,Potency,[8],inactive
same,Potency,[9],inactive
CN1C(CCl)Nc2cc(Cl)c(S(N)(=O)=O)cc2S1(=O)=O (stereo not drawn),Potency,[1],inactive
same,Potency,[2],inactive
same,Potency,[3],inactive
same,Potency,[7],inactive
same,Potency,[8],inactive
NC(CS)C(=O)O (stereo not drawn),Potency,[1],inactive
same,Potency,[2],inactive
same,Potency,[3],inactive
same,Potency,[7],inactive
same,Potency,[8],inactive
O=C(O)CCCCC(=O)O,Potency,[1],inactive
same,Potency,[3],inactive
same,Potency,[7],inactive
same,Potency,[8],inactive
CCC(C(=O)OCCN(CC)CC)c1ccccc1 (stereo not drawn),Potency,[1],inactive
same,Potency,[3],inactive
same,Potency,[7],inactive
same,Potency,[8],inactive
CCN(CC)CCNC(=O)COc1ccc(Cl)cc1,Potency,[1],inactive
same,Potency,[3],inactive
same,Potency,[7],inactive
same,Potency,[8],inactive
Cc1c(N(C)CS(=O)(=O)O)c(=O)n(-c2ccccc2)n1C,Potency,[1],inactive
same,Potency,[3],inactive
same,Potency,[7],inactive
same,Potency,[8],inactive
Cc1c(C(N)=O)cc([N+](=O)[O-])cc1[N+](=O)[O-],Potency,[1],inactive
same,Potency,[3],inactive
same,Potency,[7],inactive
same,Potency,[8],inactive
CCN1CCCC1=O,Potency,[1],inactive
same,Potency,[3],inactive
same,Potency,[7],inactive
same,Potency,[8],inactive
O=S1(=O)c2cccc3cccc(c23)N1CCCN1CCN(c2ccc(F)cc2)CC1,Potency,[1],inactive
same,Potency,[3],inactive
same,Potency,[7],inactive
same,Potency,[8],inactive
COc1ccc(OC)c(C(O)CNC(=O)CN)c1 (stereo not drawn),Potency,[1],inactive
same,Potency,[2],inactive
same,Potency,[7],inactive
same,Potency,[8],inactive
CC(C)(C(=O)c1cccnc1)c1cccnc1,Potency,[1],inactive
same,Potency,[3],inactive
CN=C(NC#N)Nc1ccc(C2=NNC(=O)CC2C)cc1 (stereo not drawn),Potency,[1],inactive
same,Potency,[3],inactive
same,Potency,[7],inactive
same,Potency,[8],inactive
CC(=O)[C@H]1CC[C@H]2[C@@H]3C[C@H](C)C4=CC(=O)CC[C@]4(C)[C@H]3[C@@H](O)C[C@]12C,Potency,[1],inactive
same,Potency,[3],860 nM (active)
Cc1cc(=O)n(-c2ccccc2)n1C,Potency,[1],inactive
same,Potency,[2],inactive
same,Potency,[7],inactive
same,Potency,[8],inactive
C[C@]12CCC(=O)C=C1[C@@H]1C[C@@H]1[C@H]1[C@@H]3[C@@H]4C[C@@H]4[C@@]4(CCC(=O)O4)[C@@]3(C)CC[C@@H]12,Potency,[1],inactive
same,Potency,[3],inactive
